Data from PubChem BioAssay AID686978 (National Center for Advancing Translational Sciences (NCATS), 2013).
The campaign covered roughly 420,000 compounds. About 64,000 (15%) were called active. Not shown: some 27% with an inconclusive outcome. Only a sample is shown. Values without a mark were called inactive. The call rests on the fitted dose curve; in most records, active means well fitted inhibition curve with a large enough effect; inconclusive means small, poorly fitted or top-dose-only effect; inactive means flat fitted curve, though single readings scatter.

assay: qHTS for Inhibitors of human tyrosyl-DNA phosphodiesterase 1 (TDP1): qHTS in cells in absence of CPT; settings: DT40 Tdp1-/- hTDP1 cells, no CPT, ATP luminescence, 48 h; activity change, negative = growth inhibition: at 46.2 µM (top of the series); further: nearly all actives have a fitted effect of over 55% in size
How it was run: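 A cellular qHTS used chicken DT40 cells lacking endogenous Tdp1 but carrying stably transfected human TDP1. Compounds were applied without camptothecin, and cell growth kinetics were judged by ATP-dependent luminescence after ≥48 hr.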
On the % scale 0 is the no-effect control and ±100 the full control effect; potency means the concentration at half of the fitted maximal effect.

Row | SMILES | activity change, negative = growth inhibition | Potency
1 | CCCCn1c(N)c(N(CCC(C)C)C(=O)COC(=O)c2cccnc2OCC)c(=O)[nH]c1=O | 14.9% | 
2 | COc1ccc(-n2c(C)nc3c(cnn3-c3ccc(F)cc3)c2=O)cc1 |  | 16.4 µM (active)
3 | COc1ccccc1C(=O)NCC(=O)OCC(=O)Nc1nnc(-c2ccccc2)o1 | 0.346% | 
4 | COc1cccc(Cn2c(SCc3ccc(C(=O)N4CCC(C)CC4)cc3)nc3ccncc32)c1 |  | 20.6 µM (active)
5 | CCCCNC(=O)OC(C)CNC(=O)OC (stereo not given) | 12.1% | 
6 | Cc1cc([N+](=O)[O-])c(NC2CCCCC2)c([N+](=O)[O-])c1 | -10.4% | 
7 | CCCNC(=O)C1CC(=O)N(c2ccc(OCC(=O)Nc3cccc(C)c3C)cc2)C1 (stereo not given) | -22% | 
8 | C=CCn1c(SCC(=O)NCc2ccccc2)nnc1-c1cc(Br)ccc1O | -18% | 
9 | CC(C)(C)c1ccc(NC(=O)NCc2ccco2)cc1 |  | 14.6 µM (active)
10 | S=c1[nH]c(-c2cccs2)cn1-c1ccccc1 | -13.3% | 
11 | COc1ccc(N2CCN(CCNC(=O)CCN3C(=O)COc4ccccc43)CC2)cc1 | -12.1% | 
12 | CCOC(=O)c1ccc(NC(=S)Nc2cc(C)cc(C)n2)cc1 | -23% | 
13 | Cn1cnc([N+](=O)[O-])c1Nc1ccccc1O | -17.2% | 
14 | C=CCC1=C/C(=C\c2c(N)n3nc(CC(=O)N4CCOCC4)sc3nc2=O)C=C(OC)C1=O | 15.1% | 
15 | CSc1nnc(-c2ccc(C(F)(F)F)cn2)o1 | -0.821% | 
16 | O=C(C1CCCN(S(=O)(=O)c2ccccc2)C1)N1CCN(c2ccc(F)cc2)CC1 (stereo not given) |  | 11.6 µM (active)
17 | COC(=O)C1=C(C)OC(N)=C(C#N)C1c1cc(OC)ccc1OC (stereo not given) | -29.9% | 
18 | Cc1ccc(NC2CCCN(C(=O)CCC3(C)CC3)C2)cc1C (stereo not given) | -29.4% | 
19 | COc1ccc(CCNC(=O)CCCCCNC(=O)N2CCn3c2nc2ccccc23)cc1OC | -26.2% | 
20 | O=C(Cc1c(O)c2ccccc2[nH]c1=O)NCc1ccccc1 | -9.23% | 
21 | Cc1ccccc1C(=O)Nc1ccc(N2CCCCCC2)cc1 |  | 9.2 µM (active)
22 | Cc1cc(C)n(CC(=O)Nc2ccc([N+](=O)[O-])cc2)n1 | -1.22% | 
23 | CC(C)NC(=O)C(=O)N/N=C/c1ccco1 | 10.1% | 
24 | N#Cc1ccc(/C=C2\CCn3c2nc2cc(C(=O)O)ccc2c3=O)cc1 | -11.7% | 
25 | CCCCn1c(N)c(N(CCOC)C(=O)c2cccc(S(=O)(=O)N(C)c3ccccc3)c2)c(=O)[nH]c1=O | -0.381% | 

Row | SMILES | activity change, negative = growth inhibition | Potency
26 | CC1CC(=NNC(=O)C2COc3ccccc3O2)CC(C)(C)C1 (stereo not given) | -27.9% | 
27 | CCN1CCC2(CC1)N=C(c1ccc(F)cc1)C(=S)N2C(=O)c1ccc(C)cc1 |  | 5.8 µM (active)
28 | CCOC(=O)C1(Cc2cccc(OC)c2)CCCN(S(=O)(=O)c2cccnc2)C1 (stereo not given) | -9.7% | 
29 | COc1ccc(COC(=O)c2n[nH]c3ccccc23)cc1F | -1.31% | 
30 | Cc1ccc(C(=O)CSc2nc3ccccc3c(=O)n2N)o1 | -39.8% | 
31 | CCOC(CNC(=O)C1CCN(S(=O)(=O)c2ccc3nc4c(c(C(=O)O)c3c2)CC(C)CC4)CC1)OCC (stereo not given) | 20.5% | 
32 | CCC(=O)Oc1cccc(C(=O)Nc2ccc(-c3nnc(-c4ccco4)o3)cc2)c1 |  | 5.8 µM (active)
33 | CCC(=O)Nc1sc(C(=O)Nc2ccccc2)c(C)c1C(=O)OC | -26.8% | 
34 | Cc1cc2nc(-c3ccco3)c(Cc3cccc(F)c3)n2c(C)c1Br |  | 16.4 µM (active)
35 | COc1ccc2[nH]c(=O)c(CNc3ccc(C)c(C)c3)cc2c1 |  | 8.2 µM (active)
36 | CCOc1ccc2[nH]c(=O)c(CN(Cc3nnnn3CCc3ccccc3)CC3CCCO3)cc2c1 (stereo not given) |  | 14.6 µM (active)
37 | CC1CC(C)CN(C(=O)CCNC(=O)Cn2cnc3ccccc3c2=O)C1 (stereo not given) | -6.93% | 
38 | Cc1cccc(-n2c(O)c(C=Nc3ccccc3N)c(=O)[nH]c2=O)c1 | -6.79% | 
39 | Cc1nc(SCC(=O)N2CCc3ccccc3C2)c2c(C)c(C)sc2n1 |  | 16.4 µM (active)
40 | O=C(Nc1nn(Cc2ccccc2F)cc1Br)c1cccs1 | -22.2% | 
41 | Cc1nc(C(F)(F)F)ccc1C(=O)N1CCC1(C)C(=O)NS(=O)(=O)c1ccccc1 (stereo not given) | -4.76% | 
42 | Cc1nc(N2CCOCC2)sc1C(=O)NN | -0.716% | 
43 | O=C(NCN1CCN(CCO)CC1)c1cnccn1 | -12.6% | 
44 | Cc1cc(C)c(C(N)=O)c(Cl)n1 | -2.24% | 
45 | COc1ccc(CNC(=O)CCN2C(=O)c3ccccc3C2=O)cc1 | 19.1% | 
46 | Cc1nc2ccc(C(=O)N3CCN(c4ccccc4)CC3)cc2s1 | -8.77% | 
47 | Cc1ccc(-n2c(SCC(=O)NCc3ccc4c(c3)OCO4)nnc2-c2cccnc2)c(C)c1 | -26.4% | 
48 | CCc1cccc(CC)c1NC(=O)COc1ccccc1C(=O)c1cc(C#N)c(=O)n(C2CCCCC2)c1 |  | 16.4 µM (active)
49 | O=C(Cn1cnc2ccccc21)Nc1ccccc1-c1ccccc1 |  | 2.31 µM (active)
50 | COc1ccc(C2(C)NC(=O)N(CC(=O)c3ccc4c(c3)OCO4)C2=O)cc1 (stereo not given) | -20.5% | 
